The values that follow come from PubChem BioAssay (NCATS).

SMILES strings stand for the structures. Records with an inconclusive call do not appear. Entries that show only a call come without a potency. The source made the active and inactive calls. Unless noted, calls come from the whole dose curve; as a rule, active = well fitted curve in the direction sought with a large enough effect; inconclusive = small, poorly fitted or top-dose-only effect, or another doubt; inactive = no such curve, though single readings can be large; an effect the other way counts as inactive or inconclusive.

For assay [1], the target named is 3',5'-cyclic-AMP phosphodiesterase 4B (Homo sapiens) (UniProt Q07343). In words: qHTS Assay for Inhibitors of PDE-IV (AID 607; active = well fitted activation curve with a large enough effect in the main read-out, with a control signal flat, not every such curve was filed as active). The gist of the method: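 HEK293 ACTOne cells with CNG channel (1000/well), endogenous PDE4; membrane potential dye, compounds up to 22.9 uM final. Fluorescence Ex 535/Em 590; RO 20-1724 (100 uM final) as reference.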
On the technique in general: In qHTS, concentration-response curves come from the screen itself.

A short description of assay [2]: qHTS for Inhibitors of the vitamin D receptor (VDR): Hit Validation using a Texas Red Assay (AID 602201). Note: potency is the fitted concentration of half-maximal effect. The procedure, abridged:
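Fluorescence polarization (Ex 595/Em 615 nm) of Texas Red (7 nM) with 1.5 uM VDR-LBD and LG19078 (final concentrations). Compounds were incubated for 2 hours at room temperature.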

Assay [3] deals with Cytochrome P450 3A4 (Homo sapiens) (UniProt P08684). In words: qHTS Assay for Activators of Cytochrome P450 3A4 (AID 885). Note: nearly all actives have a fitted effect of over 65% in size. The gist of the method:
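Human CYP3A4 dealkylates Luciferin-PPXE to luciferin, which luciferase detection converts to light. Substrate was at its KM (25uM), buffer 200mM KPO4, reaction 60 min at RT.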

In assay [4] the target is Cytochrome P450 2C19 (Homo sapiens) (UniProt P33261). In words: qHTS Assay for Inhibitors and Substrates of Cytochrome P450 2C19 (AID 899). Note: potency is the fitted concentration of half-maximal effect; nearly all actives have a fitted effect of over 60% in size. The procedure, abridged:
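In 50mM KPO4, the reaction held 5nM enzyme and KM-level (10uM) Luciferin-H EGE; it ran 60 min at 37C after NADPH regeneration and a 10 min compound preincubation. Luminescence values were scaled to 57uM ketoconazole as complete inhibition.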

Assay [5] deals with Luciferin 4-monooxygenase (Photinus pyralis) (UniProt P08659). In words: Biochemical firefly luciferase enzyme assay for NPC (AID 624030).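 Note: purified P. pyralis luciferase at 10 nM with luciferin and ATP substrate; series mostly up to about 59 µM; nearly all actives have a fitted effect of over 70% in size.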 The procedure, abridged:
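Counter-screen for direct inhibition of the luciferase enzyme by approved-drug library compounds, run at 10 nM enzyme in 50 mM Tris acetate (final). Luminescence was read within 5 min of enzyme-buffer addition and normalized to PTC124 versus DMSO (0%).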

Sequence of 3',5'-cyclic-AMP phosphodiesterase 4B (Homo sapiens) (Q07343 whole entry, looked up): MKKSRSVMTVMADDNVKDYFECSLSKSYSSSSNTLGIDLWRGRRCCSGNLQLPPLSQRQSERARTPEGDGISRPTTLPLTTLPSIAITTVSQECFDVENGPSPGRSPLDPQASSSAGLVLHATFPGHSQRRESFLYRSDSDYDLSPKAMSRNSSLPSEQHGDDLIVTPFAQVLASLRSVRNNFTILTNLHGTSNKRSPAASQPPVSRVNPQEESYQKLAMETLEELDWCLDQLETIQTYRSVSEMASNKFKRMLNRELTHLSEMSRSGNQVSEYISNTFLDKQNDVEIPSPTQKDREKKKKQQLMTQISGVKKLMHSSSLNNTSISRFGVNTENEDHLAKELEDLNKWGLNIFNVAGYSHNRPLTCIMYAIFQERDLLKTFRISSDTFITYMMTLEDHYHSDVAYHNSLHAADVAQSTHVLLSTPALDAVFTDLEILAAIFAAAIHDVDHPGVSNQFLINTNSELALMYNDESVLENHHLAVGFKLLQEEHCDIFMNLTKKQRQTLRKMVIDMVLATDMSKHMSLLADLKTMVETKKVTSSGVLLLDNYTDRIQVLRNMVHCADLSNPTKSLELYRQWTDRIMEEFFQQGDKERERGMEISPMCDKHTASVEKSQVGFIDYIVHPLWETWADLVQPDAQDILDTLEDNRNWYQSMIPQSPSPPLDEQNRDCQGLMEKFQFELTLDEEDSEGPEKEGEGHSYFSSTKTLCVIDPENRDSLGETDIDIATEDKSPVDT
Sequence of Luciferin 4-monooxygenase (Photinus pyralis) (P08659 whole entry, looked up): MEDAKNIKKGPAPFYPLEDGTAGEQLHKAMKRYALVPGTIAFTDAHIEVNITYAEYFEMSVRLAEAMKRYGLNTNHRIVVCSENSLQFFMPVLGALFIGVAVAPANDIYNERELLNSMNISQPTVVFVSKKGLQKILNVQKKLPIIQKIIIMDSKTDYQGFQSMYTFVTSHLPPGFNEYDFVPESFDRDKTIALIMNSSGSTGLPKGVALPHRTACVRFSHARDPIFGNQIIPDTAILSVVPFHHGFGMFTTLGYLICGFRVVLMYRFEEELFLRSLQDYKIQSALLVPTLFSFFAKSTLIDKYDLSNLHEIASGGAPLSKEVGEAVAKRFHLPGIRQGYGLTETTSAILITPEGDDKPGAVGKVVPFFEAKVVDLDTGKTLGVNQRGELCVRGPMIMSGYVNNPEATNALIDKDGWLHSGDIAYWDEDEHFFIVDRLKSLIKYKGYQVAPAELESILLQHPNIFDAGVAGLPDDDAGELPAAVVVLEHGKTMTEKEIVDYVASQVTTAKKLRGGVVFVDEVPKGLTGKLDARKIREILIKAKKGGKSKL
Sequence of Cytochrome P450 2C19 (Homo sapiens) (P33261 whole entry, looked up): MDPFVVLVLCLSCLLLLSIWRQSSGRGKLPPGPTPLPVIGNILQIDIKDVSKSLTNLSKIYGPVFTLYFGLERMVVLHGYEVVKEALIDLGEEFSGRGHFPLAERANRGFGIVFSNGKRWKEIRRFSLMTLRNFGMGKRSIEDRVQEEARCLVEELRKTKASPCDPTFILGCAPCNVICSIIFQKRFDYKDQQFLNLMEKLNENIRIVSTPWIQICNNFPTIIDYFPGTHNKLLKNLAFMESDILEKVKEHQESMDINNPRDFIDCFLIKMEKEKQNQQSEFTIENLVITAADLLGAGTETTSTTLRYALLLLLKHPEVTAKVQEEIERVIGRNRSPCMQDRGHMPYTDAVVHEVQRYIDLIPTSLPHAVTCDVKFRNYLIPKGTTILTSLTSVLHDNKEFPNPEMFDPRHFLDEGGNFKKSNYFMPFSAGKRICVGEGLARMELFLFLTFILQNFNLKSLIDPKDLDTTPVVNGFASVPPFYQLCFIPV
Sequence of Cytochrome P450 3A4 (Homo sapiens) (P08684 whole entry, looked up): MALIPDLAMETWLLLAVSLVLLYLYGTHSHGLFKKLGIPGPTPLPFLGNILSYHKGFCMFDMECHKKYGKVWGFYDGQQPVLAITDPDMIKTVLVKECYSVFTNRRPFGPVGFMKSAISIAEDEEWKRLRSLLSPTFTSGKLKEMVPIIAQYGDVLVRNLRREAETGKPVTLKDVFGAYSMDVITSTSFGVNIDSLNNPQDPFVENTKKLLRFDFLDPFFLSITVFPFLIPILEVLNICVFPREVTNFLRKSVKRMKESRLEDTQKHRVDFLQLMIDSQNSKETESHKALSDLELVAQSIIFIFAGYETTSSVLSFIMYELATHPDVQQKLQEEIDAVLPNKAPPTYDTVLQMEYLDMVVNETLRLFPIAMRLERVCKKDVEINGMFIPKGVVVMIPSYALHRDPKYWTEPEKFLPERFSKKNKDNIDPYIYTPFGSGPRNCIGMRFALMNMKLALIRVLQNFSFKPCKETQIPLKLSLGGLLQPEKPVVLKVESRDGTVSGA

Regarding `COC(=O)[C@@]1(Cc2ccc(OC)cc2)[C@H]2c3cc(C(=O)N4CCCC4)n(Cc4ccsc4Br)c3C[C@H]2CN1C(=O)c1ccccc1`, the outcome in assay [1] was inactive.
As for `COC(=O)[C@@]1(Cc2ccc(F)cc2)[C@H]2c3cc(C(=O)N(C)C)n(Cc4ccccc4)c3C[C@H]2CN1C(=O)c1ccccc1`, the call in assay [1] was inactive.
In the case of `O=C1OC(NC(=O)c2ccccc2)C(n2cc(CO)nn2)=C1Cl` (stereo unspecified), the Potency result in assay [2] is “inactive”.
As for `COC(=O)[C@@]1(Cc2ccc(OC)cc2)[C@H]2c3cc(C(=O)N4CCCC4)n(CCc4ccccn4)c3C[C@H]2CN1C(=O)c1ccccc1`, the molecule was called inactive in assay [1].
Turning to `NS(=O)(=O)c1ccc(NC(=O)c2nc(S(=O)(=O)Cc3ccccc3F)ncc2Cl)cc1`, in assay [2], the Potency was 3.16 µM (active).
Regarding `c1ccc(-c2ccc(C3=Nn4c(Cn5nnc6ccccc65)nnc4SC3)cc2)cc1`, the Potency in assay [2] is 22.4 µM (active).
Consider `COC(=O)[C@@]1(Cc2ccc(OC)cc2)[C@H]2c3cc(C(=O)N(C)C)n(Cc4ccc(C)c(F)c4F)c3C[C@H]2CN1C(=O)c1ccccc1`, for which, in assay [1], the molecule was called inactive.
On the same count and under the same terms, to `C[C@@H](C(=O)Nc1ccc2ccccc2c1)[C@H]1C[C@]1(C)[C@H](NC(=O)c1cccnc1)c1ccccc1` belongs “inactive”.
Same read-out and setting: the same measure for `COC(=O)[C@@]1(Cc2ccc(F)cc2)[C@H]2c3cc(C(=O)N(C)C)n(CCN4CCOCC4)c3C[C@H]2CN1C(=O)c1ccccc1`: “inactive”; for `C[C@@H](C(=O)N[C@@H](CO)Cc1ccccc1)[C@H]1C[C@]1(C)[C@H](NC(=O)OCc1ccccc1)c1ccccc1`: “inactive”.
For `CCOC(=O)N1C(=O)[C@@](CC)(c2ccccc2)N1C(=O)OCC`, in assay [2], the Potency result is “inactive”.
Take `O=C(O)CN1C(=O)/C(=C\c2cc(Br)ccc2OCc2ccc(F)cc2)SC1=S`: the Potency entry in assay [2] is “inactive”.
Turning to `COC(=O)[C@@]1(Cc2ccc(OC)cc2)[C@H]2c3cc(C(=O)N(C)C)n(CCc4ccc(OC)c(Br)c4)c3C[C@H]2CN1C(=O)c1ccccc1`, the molecule was classed as inactive in assay [1].
`COC(=O)[C@@]1(Cc2ccc(OC)cc2)[C@H]2c3cc(C(=O)N4CCCC4)n(Cc4cc(F)c(F)c(F)c4)c3C[C@H]2CN1C(=O)c1ccccc1`: the call in assay [1] was inactive.
As to `CCC/C=C(\CCC)C(NC(=O)CCc1ccccc1)c1ccc(C(F)(F)F)cc1` (stereo unspecified), the molecule was classed as inactive in assay [1].
Regarding `O=C1NN(c2ccccc2)C(=O)/C1=C\c1cccc(OC(=O)c2cccs2)c1`, the Potency result in assay [2] was “inactive”.
Take `COC(=O)[C@@]1(Cc2ccc(F)cc2)[C@H]2c3cc(C(=O)N(C)C)n(CCO)c3C[C@H]2CN1C(=O)c1ccccc1`: the molecule was called inactive in assay [1].
On to `O=C(O)/C=C/C(=O)c1ccc2c(c1)NC(=O)CO2`, for which, in assay [2], the Potency entry is “inactive”.
Still for that read-out and setting: to `O=c1nc(/C=C/c2cc([N+](=O)[O-])ccc2Cl)cc(C(F)(F)F)[nH]1` belongs 3.55 µM (active); to `COc1ccc(/C=C/C(=O)c2ccc([N+](=O)[O-])o2)cc1OC`, 10 µM (active).
With `COC(=O)[C@@]1(Cc2ccc(F)cc2)[C@H]2c3cc(C(=O)N(C)C)n(CC4CC4)c3C[C@H]2CN1C(=O)c1ccccc1`, the call in assay [1] was inactive.
With `Cc1cc(C)nc(S/C=C/C(=O)c2ccccc2F)n1`, the Potency in assay [2] is 7.94 µM (active).
As to `COC(=O)[C@@]1(Cc2ccccc2)[C@H]2c3cc(C(=O)N(C)C)n(Cc4ccc(O)c(OC)c4)c3C[C@H]2CN1C(=O)c1ccccc1`, in assay [1], the result was inactive.
As for `COC(=O)[C@H]1[C@@H]2C[C@H]3c4[nH]c5ccccc5c4CCN3C[C@@H]2CC[C@@H]1O`, the call in assay [1] was inactive.
Consider `COC(=O)[C@@]1(Cc2ccc(OC)cc2)[C@H]2c3cc(C(=O)N4CCCC4)n(CCCNc4ncc(C(F)(F)F)cc4Cl)c3C[C@H]2CN1C(=O)c1ccccc1`, for which, in assay [3], the Potency entry was “inactive”. The Potency in assay [4] is 3.16 µM (active).
As to `O=S(=O)(O)OCC1OC(COS(=O)(=O)O)(C2(OS(=O)(=O)O)OC(CO)C(OS(=O)(=O)O)C(OS(=O)(=O)O)C2OS(=O)(=O)O)C(OS(=O)(=O)O)C1OS(=O)(=O)O` (stereo unspecified), the Potency result in assay [5] was “inactive”.
As to `CO[C@@]1(NC(=O)CSC(F)F)C(=O)N2C(C(=O)O)=C(CSc3nnnn3CCO)CO[C@@H]21`, the Potency entry in assay [5] is “inactive”.
As for `COc1cc(/C=C/C(=O)O[C@H]2CC[C@]34C[C@]35CC[C@]3(C)[C@@H]([C@H](C)CCC=C(C)C)CC[C@@]3(C)C5CCC4C2(C)C)ccc1O` (stereo partly specified), the Potency entry in assay [5] was “inactive”.
For `CC1NC(=O)C(N)CNC(=O)C(C2CCN=C(N)N2)NC(=O)/C(=C/NC(N)=O)NC(=O)C(CNC(=O)CC(N)CCCN)NC1=O` (stereo unspecified), the Potency result in assay [5] is “inactive”.
The same measure, in the same setting: the same measure for `CC(C)C[C@@H](NC(=O)[C@@H](COC(C)(C)C)NC(=O)[C@H](Cc1ccc(O)cc1)NC(=O)[C@@H](CO)NC(=O)[C@@H](Cc1c[nH]c2ccccc12)NC(=O)[C@@H](Cc1cnc[nH]1)NC(=O)[C@@H]1CCC(=O)N1)C(=O)N[C@H](CCCN=C(N)N)C(=O)N1CCC[C@H]1C(=O)NNC(N)=O`: “inactive”.
